Compound activity from PubChem.
A selection follows.
aSyn 5UTR act: Activators working through SNCA 5'UTR binding (MLPCN). activity score, % (tested at 7.5 µM), hits read low. 300,000 tested, 7.1% active. alpha-synuclein 5'UTR reporter, activators screen. AID 1814; in the data active = activity score below about -60%
Large screens that a line does not name were inactive.

CC(=O)n1nc(-c2ccc(Cl)cc2)nc1NCc1ccco1	aSyn 5UTR act -117
O=C(N/N=C1/CC2C=CCC12)c1cccs1 (stereo unspecified)	aSyn 5UTR act -75.1
CN(C)S(=O)(=O)c1ccc(-c2cn3ccccc3n2)cc1	aSyn 5UTR act -194
O=C(O)C[C@H](O)C[C@H](O)/C=C/c1c(C2CC2)nc2ccccc2c1-c1ccc(F)cc1	none
c1coc(CSc2ncnc3c2oc2ccccc23)c1	aSyn 5UTR act -91.1
Cc1cc(/C=C(\C#N)C(=O)NCc2ccco2)c(C)n1-c1cccnc1	aSyn 5UTR act -100
Cc1ccc(/C=N/NC(=O)c2cccs2)o1	aSyn 5UTR act -65
O=C(N/N=C/c1c[nH]c2ccccc12)c1ccc2c(c1)OCCO2	aSyn 5UTR act -139.7
COc1ccc(/C=N/Nc2nnc(Cc3ccccc3)c(=O)[nH]2)cc1OC	aSyn 5UTR act -67
Cc1ccn2cc(-c3cnoc3C)nc2c1	aSyn 5UTR act -97
COc1ccc2nc(Nc3ccccc3)sc2c1	aSyn 5UTR act -119.2
O=C(Nc1ccc(-c2nc3ccccc3[nH]2)cc1)c1ccc2c(c1)OCO2	aSyn 5UTR act -102
O=C(NCCCN1CCOCC1)c1sc2cc(F)ccc2c1Cl	aSyn 5UTR act -61.9
Cn1cnnc1SCC(=O)Nc1ccc2nc(SCc3ccccc3)sc2c1	aSyn 5UTR act -142.1
COc1ccc(CN=Cc2[nH]c3ccc(Br)c(Cl)c3c2O)cc1	aSyn 5UTR act -78
O=C(NCc1csc(-c2ccccc2)n1)c1ccco1	aSyn 5UTR act -84.9
O=C(NC(=S)Nc1cccc([N+](=O)[O-])c1)c1ccco1	aSyn 5UTR act -113.1
O=C(Nc1ccc(N2CCN(C(=O)c3ccc(Cl)cc3)CC2)cc1)c1ccc([N+](=O)[O-])o1	none
COc1ccc(COc2ccc3ccc(=O)oc3c2)cc1	aSyn 5UTR act -232.3
CC(C)(C)n1ncc2c(=O)n(CC(=O)c3ccccc3)cnc21	aSyn 5UTR act -107
CCc1ccc(/C=C/c2c([N+](=O)[O-])c(=O)n(C)c(=O)n2C)cc1	aSyn 5UTR act -62
O=C(Nc1ccccc1Cl)c1cc(=O)c2ccccc2o1	aSyn 5UTR act -144.4
Cc1cccc(-n2ncc3c(N4CCCc5ccccc54)ncnc32)c1	aSyn 5UTR act -123
O=C(NNC(=O)c1ccccc1OCc1ccccc1)c1ccccc1O	none
Cc1ccc(NC(=S)/C(=C(\[O-])c2ccc(F)cc2)[n+]2ccccc2)cc1	aSyn 5UTR act -90
COc1ccccc1NC(=O)C/C(C)=N/NC(=O)c1ccccn1	aSyn 5UTR act -103
CCS(=O)(=O)N1Cc2ccccc2CC1C(=O)Nc1ncc(C)s1 (stereo unspecified)	aSyn 5UTR act -126
Cc1c(C(=O)NCCc2ccccc2)oc2ccccc12	aSyn 5UTR act -69
CCc1nnc(NC(=O)Nc2ccc(OC)cc2)s1	aSyn 5UTR act -162
Fc1ccc(-c2nnc(Cc3ccc(Cl)cc3)o2)cc1	aSyn 5UTR act -85.9
COc1ccc(C(=O)Oc2ccc3oc(=O)sc3c2)cc1	aSyn 5UTR act -88.8
Fc1ccc(NC(=S)N/N=C/c2ccc(F)c(F)c2)cc1	aSyn 5UTR act -65
CCCCNC(=O)CSc1nc2ccc(N3CCOCC3)cc2c(=O)n1CCc1ccccc1	aSyn 5UTR act -92
O=C(NCCc1ccccc1)c1coc(=O)c(Br)c1	aSyn 5UTR act -77
C=CCC1(CC=C)CCCN1C(=O)C1CCC(=O)N(CCc2ccccc2)C1 (stereo unspecified)	aSyn 5UTR act -180.7
Cc1nn(-c2nc3ccccc3s2)c(N)c1-c1ccccc1	aSyn 5UTR act -224
O=C(NC1CC1)c1ccc(-c2nc3ccccc3s2)s1	none
CC(=O)Nc1ccc(-c2csc(Nc3ncccn3)n2)cc1	aSyn 5UTR act -89.4
CCn1c(/C=C/c2ccccc2)nc2ccccc21	aSyn 5UTR act -157.0
CC(C)(C)C(=O)NC(=S)Nc1ccc(F)cc1	aSyn 5UTR act -84.2
N/C(=N\OC(=O)c1cccs1)c1cccc([N+](=O)[O-])c1	aSyn 5UTR act -130
CC(C)N1CCC2(CC1)N=C(c1ccc3c(c1)OCO3)CC(c1cc(Cl)ccc1O)N2 (stereo unspecified)	aSyn 5UTR act -173
COc1ccc(-c2nsc3c(N4CCN(S(=O)(=O)c5ccccc5F)CC4)ncnc23)cc1	aSyn 5UTR act -69.3
Cn1c(/C=C/c2ccc(Cl)cc2Cl)c([N+](=O)[O-])c(=O)n(C)c1=O	aSyn 5UTR act -204
CCCC(=O)NC(c1ccc(Cl)cc1Cl)c1ccc2cccnc2c1O (stereo unspecified)	none
Cc1c(C(=O)NCc2cccnc2)sc2nc(-c3ccc(F)cc3)cn12	aSyn 5UTR act -144
CC(C)c1cccc(C(C)C)c1NC(=O)CCl	aSyn 5UTR act -76
O=C(/C=C/c1ccco1)NCCc1ccccc1	aSyn 5UTR act -126
CCS(=O)(=O)c1ccc(O)c(NC(=O)/C=C/c2ccccc2)c1	aSyn 5UTR act -110.0
COc1ccccc1-c1nc(-c2ccc(Br)cc2)no1	aSyn 5UTR act -305
Cc1cc(C(F)(F)F)c2c(N)c(C(=O)Nc3cc(C)on3)sc2n1	aSyn 5UTR act -125
CC(C)(C)c1ccc(-c2csc(NNC3=NCCCCC3)n2)cc1	aSyn 5UTR act -78
Cc1ccc2nc3sc(C(=O)N4CCOCC4)c(N)c3cc2c1	none
Cc1ccc(/C=N/NC(=O)c2c(C)nc3ccc(Br)cn23)cc1	none
O=C(NCCC1=CCCCC1)c1coc(=O)c(Br)c1	aSyn 5UTR act -65
CC1CCN(C(=S)Nc2ccc(SC(F)F)cc2)CC1	aSyn 5UTR act -143
CCN(/C=N/c1sc2c(c1C#N)CCCCC2)CC	aSyn 5UTR act -142
O=[N+]([O-])c1cc(-c2n[nH]c(-c3ccccc3)n2)cc([N+](=O)[O-])c1	aSyn 5UTR act -76
COc1ccc(C(=O)Nc2cccc(C(C)=O)c2)cc1OC	aSyn 5UTR act -71
Cc1cc2ccccn2c1C(=S)NC(=O)c1ccccc1	aSyn 5UTR act -81.8
CC(=NC1CC1)C1=C(O)c2ccccc2C1=O	aSyn 5UTR act -177.0
Cc1c(-c2nc(N)nc(Nc3ccccc3F)n2)oc2ccccc12	aSyn 5UTR act -178
COc1ccc(/C=N/Nc2ccc(C(=O)O)cc2)c(OC)c1OC	aSyn 5UTR act -118.3
Cc1ccc(NC(=O)CCSc2ccccn2)cc1	aSyn 5UTR act -145
Nc1c(-c2ccccn2)cnn1-c1nc(-c2ccc(F)cc2)cs1	aSyn 5UTR act -79
N#C/C(=C/c1ccc(N2CCCCC2)o1)C(=O)Nc1ccc2ccccc2c1	aSyn 5UTR act -110
COc1ccc(/C=C\C(=O)Oc2cccc(/C=N/NC(=O)Cc3ccc(OC)c(OC)c3)c2)cc1	aSyn 5UTR act -87
CC(C)(C)C1=CC=C(C(C)(C)C)C(=O)C1=O	aSyn 5UTR act -72.8
Cc1cc(Cl)n2c(nc3ccccc32)c1C#N	none
O=C(c1ccc2ccccc2c1)N1CCc2ccccc21	aSyn 5UTR act -100
COc1ccccc1C(=O)Nc1ccc2c(c1)CN(C(=O)CSC)CC2	aSyn 5UTR act -109
O=C(NNS(=O)(=O)c1ccccc1[N+](=O)[O-])c1cccc([N+](=O)[O-])c1	aSyn 5UTR act -69
O=C(c1ccc(-c2ccc([N+](=O)[O-])cc2)o1)N1CCCCC1	aSyn 5UTR act -106
C/C(=N\NC(=O)c1ccccc1)c1ccc(NC(=O)c2cccs2)cc1	aSyn 5UTR act -108
O=C(CCc1nc2ccccc2c(=O)[nH]1)Nc1nc(-c2cccs2)cs1	aSyn 5UTR act -89
Nn1c(SCC(=O)NC(=O)Nc2ccc3c(c2)OCCO3)nnc1C1CC1	aSyn 5UTR act -95.8
O=C(COC(=O)c1ccc2[nH]c3c(c2c1)CCCC3)Nc1ccccc1	aSyn 5UTR act -63.9
C/C(=N\NC(=O)c1ccccc1C)c1ccc(NC(=O)c2cccs2)cc1	aSyn 5UTR act -148
O=C(Nc1ccccn1)Nc1ccccc1Cl	aSyn 5UTR act -131
O=C(CCl)N1c2ccccc2SCC1c1ccccc1 (stereo unspecified)	aSyn 5UTR act -64
CCN(CC)C(=O)N1c2ccccc2C=Cc2ccccc21	aSyn 5UTR act -101
CCc1ccc2[nH]c(C(=O)Nc3ccc4c(c3)OCO4)cc2c1	aSyn 5UTR act -94
Cc1ccc(C(=O)Cn2nnc3ccccc32)cc1	aSyn 5UTR act -161
